Activity calls are given as the source filed them.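 The calls were made as follows, unless noted: active = fluorescence slope higher than the sample average by over 3 SD (cut at about -0.22 in these data, passing the limit was not always enough); inactive = the rest.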
How the values were obtained:
[1] = inhibitors of TNFa-induced NFkB p65 translocation, primary screen, imaging, HUVEC, MLSMR starter and 10KST1 sets (AID 438;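 active = inhibition above 20% together with a positive visual image hit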;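 also: compound added about 3h40 before a 20 min TNFalpha stimulation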;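 as to inhibition: signal is the nuclear over cytoplasmic p65 intensity ratio per well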); settings: HUVEC TNFa-induced p65 nuclear translocation; cell count: measured here: nuclei count (cytotoxicity indicator), at 2.08 µM unless noted; inhibition: at 2 µM, stronger effect = higher value unless noted
[2] = inhibitors of mutant huntingtin aggregation, primary screen, imaging, exon1htt(103Q)mCFP cells, high-content imaging (AID 483;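 active = visual image review flags a hit and inhibition of aggregation exceeds 20%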;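 also: compound exposure lasted 3 days before fixation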;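 as to nuclei count: percent of the per-plate median nuclei count of sample wells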); settings: exon1htt(103Q)mCFP cell line, aggregate imaging, at 2 µM; inhibition of aggregation: stronger effect = higher value; nuclei count: measured here: cell count, toxicity
[3] = inhibitors of E-selectin induction by TNFa, primary screen, imaging, HUVEC, immunofluorescence, MLSMR starter and 10KST1 sets (AID 487;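 active = visually confirmed hit in the image check and inhibition above 20%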;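 as to inhibition: signal is fraction of cell area covered by stained E-selectin grains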;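 as to nuclei count: 100% = median nuclei count of all wells on the same plate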); settings: HUVEC TNFalpha-induced E-selectin immunofluorescence imaging, at 2 µM; inhibition: stronger effect = higher value; nuclei count: measured here: cell number, toxicity
[4] = target: Voltage-gated potassium channel subunit beta-2 (Rattus norvegicus) (UniProt P62483); experiment: KvBeta enzyme negative modulators, primary screen, biochemical, NADPH fluorescence (AID 622); settings: recombinant KvBeta, 4-cyanobenzaldehyde reduction, at 10 µM, stronger effect = higher value;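 also: slope of raw intensity against log time taken from 70 to 1610 s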
[5] = target: Voltage-gated potassium channel subunit beta-2 (Rattus norvegicus) (UniProt P62483); experiment: KvBeta positive modulators, primary screen, biochemical, NADPH fluorescence (AID 623;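 active = NADPH fluorescence slope more negative than the mean of all samples by about 3 SD, 99.7% confidence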;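 also: fluorescence intensity change per second fitted from 20 to 320 s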); settings: Recombinant KvBeta, NADPH fluorescence decrease slope, 10 min; at 10 µM; stronger effect = lower value
[6] = target: Muscarinic acetylcholine receptor M4 (Homo sapiens) (UniProt P08173); experiment: compounds altering M4/GIRK thallium flux, either direction, primary screen, M4 allosteric agonist project, cell-based, HEK293 M4/GIRK, BTC-AM (AID 625;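 active = fluorescence slope after compound addition differing from the mean of all tested samples at 99.7% confidence, mostly higher but some lower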;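 also: thallium influx through GIRK channels coupled to M4 in HEK293 cells with BTC-AM dye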); settings: at 10 µM, actives lie on both sides
[7] = inhibitors of Sendai virus-induced IRF3 signaling, primary screen, TLR/RLR signaling modifier project, cell-based, Sendai virus stimulus, luciferase, 10K MLSCN set (AID 602276;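 active = inhibition at or above 50% at 10 µM; inactive = inhibition below 50%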;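 also: firefly luciferase from ISG56 promoter only with Renilla not read in this screen; 0% = Sendai virus plus DMSO and 100% = medium plus DMSO without virus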); settings: HEK293 RL24 IRF3 luciferase reporter, at 10 µM, stronger effect = higher value
[8] = inhibitors of poly I:C-induced TLR3 signaling, primary screen, cell-based, poly I:C stimulus, luciferase, 10K MLSCN set (AID 602277;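 active = inhibition of the reporter signal at or above 50%; inactive = inhibition below 50%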); settings: HEK293-TLR3 RL24 IRF3 luciferase reporter, at 10 µM, stronger effect = higher value
[9] = target: Alpha-2C adrenergic receptor (Homo sapiens) (UniProt P18825); experiment: modulators of alpha2C/GIRK thallium flux, primary screen, cell-based, HEK293 alpha2C/GIRK1/2 (AID 624;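 active = fluorescence slope after compound addition differing from the mean of all screened samples at 99.7% confidence, in either direction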;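 also: slope of fluorescence ratio to pre-addition baseline per second over 15 to 24 s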); settings: thallium flux BTC fluorescence, at 10 µM, actives lie on both sides
[10] = inhibitors of Chlamydomonas gravitaxis, primary screen, whole organism, Chlamydomonas reinhardtii, WT vs cilia-less mutant, absorbance, 96-well (AID 463189;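 active = inhibition at or above 50% relative to wild type and mutant plate controls; inactive = inhibition below 50%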;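 also: 0% = wild type cc124 cells in DMSO and 100% = ciliumless bld1 mutant cells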); settings: OD600 absorbance, 2 days, at 10 µM, stronger effect = higher value

Chain of Voltage-gated potassium channel subunit beta-2 (Rattus norvegicus) (P62483 whole entry, looked up): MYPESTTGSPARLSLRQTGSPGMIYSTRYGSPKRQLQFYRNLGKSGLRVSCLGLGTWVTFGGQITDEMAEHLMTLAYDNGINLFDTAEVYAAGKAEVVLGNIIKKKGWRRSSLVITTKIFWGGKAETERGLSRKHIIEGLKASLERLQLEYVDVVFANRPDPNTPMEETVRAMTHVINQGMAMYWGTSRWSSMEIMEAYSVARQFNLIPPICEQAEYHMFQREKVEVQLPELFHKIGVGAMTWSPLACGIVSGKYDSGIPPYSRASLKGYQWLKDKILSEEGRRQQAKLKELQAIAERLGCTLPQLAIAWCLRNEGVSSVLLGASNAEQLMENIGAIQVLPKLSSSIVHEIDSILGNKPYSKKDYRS
Chain of Muscarinic acetylcholine receptor M4 (Homo sapiens) (P08173 whole entry, looked up): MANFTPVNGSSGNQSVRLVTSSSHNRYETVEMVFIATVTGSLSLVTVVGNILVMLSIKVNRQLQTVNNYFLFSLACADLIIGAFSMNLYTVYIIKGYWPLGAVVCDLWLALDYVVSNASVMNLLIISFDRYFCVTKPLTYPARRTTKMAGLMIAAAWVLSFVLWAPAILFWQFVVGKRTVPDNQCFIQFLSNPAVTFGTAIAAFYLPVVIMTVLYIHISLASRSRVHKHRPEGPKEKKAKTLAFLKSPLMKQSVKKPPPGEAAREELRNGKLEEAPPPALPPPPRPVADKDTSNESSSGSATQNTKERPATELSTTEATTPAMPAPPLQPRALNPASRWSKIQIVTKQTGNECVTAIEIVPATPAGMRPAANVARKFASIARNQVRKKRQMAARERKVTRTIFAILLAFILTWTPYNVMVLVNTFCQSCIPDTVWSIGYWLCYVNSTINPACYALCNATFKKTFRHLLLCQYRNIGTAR
Chain of Alpha-2C adrenergic receptor (Homo sapiens) (P18825 whole entry, looked up): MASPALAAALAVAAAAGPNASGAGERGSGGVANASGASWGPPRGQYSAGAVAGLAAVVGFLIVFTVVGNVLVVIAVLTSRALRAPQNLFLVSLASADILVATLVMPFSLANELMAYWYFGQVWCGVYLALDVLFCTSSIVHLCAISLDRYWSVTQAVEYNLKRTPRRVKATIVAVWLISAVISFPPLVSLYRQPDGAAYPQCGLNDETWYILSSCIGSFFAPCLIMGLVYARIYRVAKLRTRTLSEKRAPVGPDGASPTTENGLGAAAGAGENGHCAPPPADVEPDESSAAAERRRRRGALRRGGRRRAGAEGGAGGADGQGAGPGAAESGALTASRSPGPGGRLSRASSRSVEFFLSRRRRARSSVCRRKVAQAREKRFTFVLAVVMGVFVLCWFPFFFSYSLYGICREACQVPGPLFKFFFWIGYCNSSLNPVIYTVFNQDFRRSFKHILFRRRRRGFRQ

Row | Structure (SMILES) | cell count [1] | inhibition [1] | inhibition of aggregation [2] | nuclei count [2] [%] | inhibition [3] | nuclei count [3] [%] | fluorescence slope [4] | NADPH fluorescence slope [5] | fluorescence slope [6] | inhibition [7] | inhibition [8] | slope [9] | inhibition [10]
1 | COc1ccc(CCNC(=O)c2c(N)n(CCN3CCOCC3)c3nc4ccccc4nc23)cc1 | 403 | 9.5% (inactive) | -9.7% (inactive) | 90.9 | -157% (inactive) | 115 | -0.454 (inactive) | -7.3e-05 (inactive) | 0.00515 (inactive) | -3.7% (inactive) | -28.7% (inactive) | – | –
2 | CCC(C)NC(=O)c1c(N)n(CC2CCCO2)c2nc3ccccc3nc12 (stereo not given) | 603 | -1.4% (inactive) | -0.7% (inactive) | 80.9 | -13.3% (inactive) | 128 | -0.058 (active) | 1.6e-05 (inactive) | 0.00598 (inactive) | 14.8% (inactive) | 17.6% (inactive) | – | –
3 | Cc1[nH]c2c(Cl)cccc2c1CCN | 517 | 3.9% (inactive) | 1.5% (inactive) | 86.5 | -19.9% (inactive) | 110 | -0.427 (inactive) | -1.2e-05 (inactive) | 0.0063 (inactive) | 13% (inactive) | 18.6% (inactive) | – | –
4 | O=c1[nH]c(=O)n(-c2ccc(F)cc2)c(O)c1C=Nc1ccccc1N1CCCC1 | 459 | -0.3% (inactive) | -4.4% (inactive) | 112 | -109% (inactive) | 118 | -0.0108 (inactive) | 1.9e-06 (inactive) | – | 3.89% (inactive) | 14.6% (inactive) | 0.00376 (inactive) | –
5 | CCOC(=O)C1CCCCC12C(C#N)=C(N)Oc1n[nH]c(C)c12 (stereo not given) | 733 | -5.8% (inactive) | -12% (inactive) | 104 | -6.6% (inactive) | 110 | -0.637 (inactive) | 1.2e-05 (inactive) | 0.00575 (inactive) | 17.2% (inactive) | 21.9% (inactive) | – | –
6 | NC(CCP(=O)(O)O)C(=O)O (stereo not given) | – | – | – | – | – | – | – | – | – | – | – | – | 17.2% (inactive)
7 | CC1CCN2c3nc4ccccn4c(=O)c3CC3(C(=O)N(C)C(=O)N(C)C3=O)C2C1 (stereo not given) | 459 | -8.6% (inactive) | 11.4% (inactive) | 76.7 | -10% (inactive) | 95.1 | -0.523 (inactive) | -6.2e-05 (inactive) | 0.00473 (inactive) | 10.8% (inactive) | 16.3% (inactive) | – | –
8 | NC(=O)CSP(=O)(c1ccccc1)c1ccccc1 | 427 | -3.5% (inactive) | 4.2% (inactive) | 110 | -31.5% (inactive) | 105 | -0.541 (inactive) | -3.8e-05 (inactive) | 0.00487 (inactive) | 6.33% (inactive) | 18.3% (inactive) | – | –
9 | CC(C)=CCSc1nnc([C@@H](N)Cc2c[nH]c3ccccc23)o1 | 593 | 0.9% (inactive) | 14.2% (inactive) | 101 | 2.3% (inactive) | 92.2 | -0.561 (inactive) | 2.9e-05 (inactive) | 0.00453 (inactive) | 5.87% (inactive) | 2.18% (inactive) | – | –
10 | CCOc1ccc(Br)c(C2(O)CC(C)N(C)CC2C)c1 (stereo not given) | 607 | -10.1% (inactive) | -25.8% (inactive) | 122 | -36.6% (inactive) | 121 | -0.398 (inactive) | -8.9e-05 (inactive) | 0.00551 (inactive) | 12.4% (inactive) | 21.4% (inactive) | – | –
11 | COc1ccc(OC)c(C2=NOC(C(=O)N3CCC4(CC3)OCCO4)C2)c1 (stereo not given) | 789 | -17.7% (inactive) | 4% (inactive) | 84.6 | -52.4% (inactive) | 77.7 | -0.234 (inactive) | -6.7e-06 (inactive) | 0.00835 (inactive) | 10.6% (inactive) | 17% (inactive) | – | –
12 | CCOC(=O)c1cccc([P+](=O)O)c1 | 570 | 0% (inactive) | 1.9% (inactive) | 95.2 | -41.6% (inactive) | 106 | -0.582 (inactive) | -3.4e-05 (inactive) | 0.00773 (inactive) | -12.3% (inactive) | -3.34% (inactive) | – | –
13 | CC(C)OC(=O)c1c(N)n(CC2CCCO2)c2nc3ccccc3nc12 (stereo not given) | 470 | -5.1% (inactive) | 23.6% (inactive) | 104 | -26.3% (inactive) | 191 | -0.0217 (active) | 1.4e-05 (inactive) | 0.00718 (inactive) | 9.43% (inactive) | 13.4% (inactive) | – | –
14 | O=c1[nH]c(=O)n(Cc2ccccc2)c(O)c1C=NCCCO | 414 | -6.5% (inactive) | 24.4% (inactive) | 90.8 | -59% (inactive) | 128 | -0.52 (inactive) | -3e-05 (inactive) | 0.00467 (inactive) | 16.7% (inactive) | 16.9% (inactive) | – | –
15 | CC(=NCc1cccnc1)c1c(O)n(Cc2ccccc2)c(=O)[nH]c1=O | 421 | 1.2% (inactive) | -11.9% (inactive) | 120 | -174% (inactive) | 126 | -0.492 (inactive) | 0.000113 (inactive) | 0.0065 (inactive) | 9.01% (inactive) | 3.95% (inactive) | – | –
